# Inconclusive results are not listed. Values without a mark were called inactive. Calls of active or inactive are those of the source. The call rests on the fitted dose curve; in most records, active means well fitted activation curve with a large enough effect in the signal ratio in the repeat runs (not every such curve was filed as active); inconclusive means weak or mixed curves, or effect the other way; inactive means no such curve, though single readings can be large or run the other way; the % refers to the signal ratio.
# Target: Peroxisome proliferator-activated receptor gamma (Homo sapiens) (UniProt P37231)
# Sequence (P37231 whole entry, looked up): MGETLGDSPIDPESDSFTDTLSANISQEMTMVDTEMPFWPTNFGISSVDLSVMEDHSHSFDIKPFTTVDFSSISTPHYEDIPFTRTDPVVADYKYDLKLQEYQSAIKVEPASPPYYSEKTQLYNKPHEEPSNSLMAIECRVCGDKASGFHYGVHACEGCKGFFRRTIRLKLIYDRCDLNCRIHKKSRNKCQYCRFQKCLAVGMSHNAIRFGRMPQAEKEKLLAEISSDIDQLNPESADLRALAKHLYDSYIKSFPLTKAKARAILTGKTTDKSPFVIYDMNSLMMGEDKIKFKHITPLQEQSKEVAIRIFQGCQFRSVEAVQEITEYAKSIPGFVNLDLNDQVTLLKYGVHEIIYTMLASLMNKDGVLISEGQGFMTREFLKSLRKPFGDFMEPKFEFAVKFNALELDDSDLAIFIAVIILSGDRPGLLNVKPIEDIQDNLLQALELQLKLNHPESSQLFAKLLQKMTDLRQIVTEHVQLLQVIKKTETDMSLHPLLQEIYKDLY
# Assay: qHTS assay to identify small molecule agonists of the peroxisome proliferator-activated receptor gamma (PPARg) signaling pathway (AID 743094)
# Conditions: HEK293H PPARg-UAS-bla, beta-lactamase FRET ratio, 17 h; series mostly up to 57 µM; activation: at the top concentration
# From the text: U.S. Tox21 Program National Center for Advancing Translational Sciences [NCATS] NIH Chemical Genomics Center [NCGC] U.S. Environmental Protection Agency [EPA] National Institutes of Environmental Health Sciences [NIEHS] National Toxicology Program [NTP] U.S. Food and Drug Administration [FDA] Tox21 Assay Overview: The peroxisome proliferator-activated receptors (PPARs) are lipid-activated transcription factors of the nuclear receptor superfamily with three distinct subtypes namely PPAR alpha, PPAR delta (also called PPAR beta) and PPAR gamma (PPARg). All these subtypes heterodimerize with Retinoid X receptor (RXR) and these heterodimers regulate transcription of various genes. PPAR-gamma receptor (glitazone receptor) is involved in the regulation of glucose and lipid metabolism. To identify the compounds that activate PPAR-gamma signaling, GeneBLAzer PPAR gamma UAS-bla HEK293H cell line (Invitrogen, Carlsbad, CA, USA) containing a beta-lactamase reporter gene under control of the control of an upstream activator sequence (UAS) stably integrated into HEK293H cells was used to screen Tox21 compound library.
# Tox21 Assay Protocol Summary: PPARg-bla cells were dispensed at 3000 cells/6uL/well in 1536-well black wall/clear bottom plates using a Multidrop Combi (Thermo Fisher Scientific, Waltham, MA) dispenser. After the assay plates were incubated at 37C and 5% CO2 for 5 h, 23 nL of compounds dissolved in DMSO, positive controls or DMSO only was transferred to the assay plate by a Pintool station (Kalypsys, San Diego, CA). The assay plates were incubated at 37C for 17 h. After 1 uL of LiveBLAzerTM B/G FRET substrate was added using a Bioraptr Flying Reagent Dispenser (FRD) workstation (Beckman Coulter, Indianapolis, IN, USA), the plates were incubated at room temperature for 1 h, and fluorescence intensity was measured by an Envision plate reader (PerkinElmer, Shelton, CT).
# On the % scale 0 is the no-effect control and ±100 the full control effect.
SMILES,activation,outcome
O=C1CCCC(=O)O1,-0.18%,
CC(C)NCC(O)COc1ccc(COCCOC(C)C)cc1 (stereo not given),,inactive
C[C@@H](Oc1ccc(CNC(=O)c2cccnc2Oc2ccc3c(c2)OCO3)c(F)c1)C(=O)O,-6.33%,
CCCC(=O)C(C)=O,0.174%,
Cc1ccsc1/C=C/C1=NCCCN1C,5.07% [at 26.2 µM],
CCC(C=O)CC,-5.88% [at 78.9 µM],
Cc1cccc(C)c1OCC(C)N (stereo not given),-3.94%,
CC(=O)/C=C/C1C(C)=CCC(C)C1(C)C (stereo not given),-2.57%,
Cc1ccc2c(c1)OCC(=O)CO2,2.5%,
COc1cc2c(cc1OC)[C@@H]1CC(=O)[C@@H](CC(C)C)CN1CC2,3.67%,
CC(C)CCCC(C)(C)O,5.06%,
O=C(NCCc1c[nH]c2ccccc12)c1cccnc1,-0.21%,
CC(=O)NCCCCCC(=O)O,-3.34%,
C=CCCCCCCCCCCCC,-0.272%,
CCCCOC(=O)c1ccccc1,0.0508%,
c1ccc2c(c1)ccc1c3ccccc3ccc21,0.868%,
CC1=CCC(C(C)C)=CC1,-0.529%,
C[C@@H]1O[C@@H](O[C@@H]2[C@@H](O)[C@H](OCCc3ccc(O)c(O)c3)O[C@H](CO[C@@H]3O[C@H](CO)[C@@H](O)[C@H](O)[C@H]3O)[C@H]2OC(=O)/C=C/c2ccc(O)c(O)c2)[C@H](O)[C@H](O)[C@H]1O,0.613%,
CC[C@H](C)C(=O)O[C@H]1C[C@H](O)C=C2C=C[C@H](C)[C@H](CC[C@@H](O)C[C@@H](O)CC(=O)O)[C@H]21,,inactive
CCC(CC)CO,3.62%,

SMILES,activation,outcome
CC(=O)Nc1cccc(C)c1,-4.22% [at 78.9 µM],
CCCCCCCC/C=C\CCCCCCCC(=O)OCCCC,-7.03% [at 26.2 µM],
CCO[Si](CCCS)(OCC)OCC,1.75%,
CNS(=O)(=O)CCc1ccc2[nH]cc(C3CCN(C)CC3)c2c1,0.819%,
CCCCCCCCCC(C)=O,4.06% [at 78.9 µM],
CC(C)(C)OC(=O)c1ccc(O)cc1,0.886%,
CCCOC(OCCC)OCCC,2.36%,
NCCS,,inactive
CC(CN)CC(C)(C)CCN (stereo not given),-2.71% [at 78.9 µM],
Cc1ccc(C=O)cc1C,1.5%,
CCOC(=O)/C=C/c1ccccc1,-2.66%,
CC(=O)N[C@@H](CCC(=O)O)C(=O)O,-0.0104%,
CC(CO)c1ccccc1 (stereo not given),-5.14%,
Cc1ccccc1OCC(O)CO (stereo not given),4.3%,
COCCOC(=O)C1=C(C)NC(C)=C(C(=O)OC(C)C)C1c1cccc([N+](=O)[O-])c1 (stereo not given),-6.92%,
O=Cc1ccc(Cl)c(Cl)c1,0.69% [at 78.9 µM],
Cc1cc(NC(=O)C2=C(O)c3ccccc3S(=O)(=O)N2C)no1,1.14%,
CCOC(=O)[C@H](CCc1ccccc1)N[C@@H](C)C(=O)N1C(=O)N(C)C[C@H]1C(=O)O,4.19%,
COc1cc(NS(=O)(=O)c2ccc(N)cc2)nc(OC)n1,4.36% [at 26.2 µM],
O=C(O)c1ccc(Cl)cc1Cl,-1.07% [at 78.9 µM],

# — PubChem BioAssay (Tox21)
